Assay outcomes: PubChem BioAssay, Broad Institute
Compounds with a hit are over-represented: about 6.7% of the library has one in this group of screens.
C diff HTS = C. difficile growth inhibitors, primary screen, HTS; 86,000 tested, 0.25% active; growth activity, negative = inhibition, % at 16 µg/mL (by protocol); Clostridium difficile clinical isolate growth, OD600, 24 h; stronger effect = lower value;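 active means mean growth activity at or below -80% and every replicate also at or below -80%; inconclusive means mean at or below -80% but some replicate above -80%; inactive means mean growth activity above -80%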;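 further: 0% = DMSO wells and -100% = levofloxacin 16 µg/mL wells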
Pf Dd2 inh = P. falciparum Dd2 growth inhibitors, primary screen, SYBR Green fluorescence, single dose replicates; 72 h; stronger effect = lower value; 94,000 tested, 2.3% active; activity change, % at 10 µM; in the data active means activity change below about -80%; inconclusive means no clear call, values can overlap the other calls
T cruzi growth-1 = T. cruzi intracellular proliferation inhibitors, primary screen, cell-based, beta-gal Tulahuen parasites, NIH3T3 host, luminescence. T. cruzi beta-gal in NIH3T3, GalScreen luminescence, 90 h. inhibition, % at 8.34 µM. 77,000 tested, 5.9% active;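 active means mean inhibition above about 93%, with at least 55% of replicates each passing it, limit read from the data, passing the limit was not always enough; inconclusive means only one of those two conditions holds; inactive means neither condition holds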
T cruzi growth-2 = T. cruzi intracellular proliferation inhibitors, confirmation, cell-based, NIH3T3 host, beta-gal parasite, luminescence, cherry-pick; inhibition, % at 8.35 µM; shares compounds with T cruzi growth-1; T. cruzi beta-gal in NIH3T3, GalScreen luminescence, 90 h; 5,600 tested, 72% active;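 active means mean replicate inhibition above about 95% and at least 55% of replicates individually reaching it, limit read from the data; inconclusive means only one of the two criteria is met; inactive means neither criterion is met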
T cruzi growth-3 = inhibitors of intracellular T. cruzi replication, confirmation, NIH3T3 host cells, beta-gal parasites, cherry-pick, set 2 | 5,600 tested, 21% active | T. cruzi beta-gal in NIH3T3, GalScreen luminescence, 90 h | shares compounds with T cruzi growth-1 | inhibition, % at 2.09 µM;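 active means mean inhibition above about 95%, with at least 55% of replicates also reaching it, limit read from the data; inconclusive means meets just one of the two conditions; inactive means meets neither condition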;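 further: plate controls were neutral control median for no effect and positive control median for full effect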
3T3 cytotox = cytotoxicity in mouse NIH/3T3 fibroblasts, confirmation, cytotoxicity control for T. cruzi proliferation inhibitor project, cell-based, cherry-pick, single point; shares compounds with T cruzi growth-1; NIH/3T3 viability, CellTiter-Glo ATP luminescence, 90 h; cytotoxicity (signal decrease), % at 8.35 µM; 5,600 tested, 14% active;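 active means mean signal decrease across replicates above about 35% based on untreated-well scatter, with enough replicates individually passing, limit read from the data; inconclusive means no rule stated though some were filed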;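 further: 0% = median of neutral control wells and 100% = median of positive control wells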
3T3 cytotox 2 = NIH/3T3 fibroblast cytotoxicity, confirmation, cytotoxicity control, cell-based, cherry-pick, single point, set 2 | shares compounds with T cruzi growth-1 | NIH/3T3 viability, CellTiter-Glo ATP luminescence, 90 h | inhibition, % at 24.9 µM | 5,600 tested, 56% active | AID 651744, 2012;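 active means mean loss of cell viability signal at or above a set limit, and enough replicates individually reaching it; inconclusive means meets only the mean limit or only the replicate share; inactive means meets neither condition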;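 further: 0% = median of neutral control wells and 100% = median of positive control wells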
* marks the source's active call; other numbers are inactive results; ? = inconclusive; . = not tested or not shown.

SMILES	C diff HTS	Pf Dd2 inh	T cruzi growth-1	T cruzi growth-2	T cruzi growth-3	3T3 cytotox	3T3 cytotox 2
C[C@@H]1CN([C@H](C)CO)C(=O)c2cc(NC(=O)NC3CCCCC3)ccc2O[C@H]1CN(C)Cc1ccc(-c2ccccc2)cc1	30	10	105*	104*	13	25	17
C[C@H]1CN([C@@H](C)CO)C(=O)c2cccc(NC(=O)c3ccc(-c4nccs4)cc3)c2O[C@H]1CN(C)Cc1ccccc1	-1	-11	46	.	.	.	.
C[C@H](CO)N1C[C@H](C)[C@H](CN(C)S(=O)(=O)c2ccccc2F)Oc2ncc(C#Cc3ccccc3F)cc2C1=O	-2	-34	?	106*	69	26	58*
COCC(=O)N1CC2(C1)CN(C(=O)CN1CCOCC1)[C@@H](CO)c1c2c2ccc(OC)cc2n1C	-3	-80	.	.	.	.	.
CO[C@@H](CN(C)S(=O)(=O)c1cccc(Cl)c1)[C@@H](C)CN([C@H](C)CO)S(=O)(=O)c1ccc(Cl)cc1	.	-21	76	.	.	.	.
O=C(C[C@H]1CC[C@H](NC(=O)Nc2cc(F)ccc2F)[C@@H](CO)O1)NCc1ccncn1	3	4	-76	.	.	.	.
COCC#Cc1ccc2c(c1)O[C@H](CN(C)CC1CCCC1)[C@@H](C)CN([C@H](C)CO)S2(=O)=O	-8	-58	?	99*	53	23	50*
C[C@@H]1CN([C@H](C)CO)S(=O)(=O)c2ccc(-c3cncnc3)cc2O[C@H]1CN(C)Cc1cncnc1	-2	35	29	.	.	.	.
C[C@@H]1CN([C@@H](C)CO)S(=O)(=O)c2ccc(C#C[C@@H](C)O)cc2O[C@@H]1CN(C)Cc1ccncc1	7	-17	57	.	.	.	.
C[C@@H]1CCCCO[C@@H](CN(C)S(=O)(=O)c2ccc(F)cc2)[C@H](C)CN([C@H](C)CO)C(=O)c2cc(NC(=O)NC3CCCCC3)ccc2O1	16	-72	81	.	.	.	.
COCC#Cc1ccc2c(c1)O[C@H](CN(C)Cc1ccncc1)[C@H](C)CN([C@H](C)CO)S2(=O)=O	-2	19	29	.	.	.	.
COc1ccc(NC(=O)Nc2ccc3c(c2)C(=O)N([C@H](C)CO)C[C@@H](C)[C@@H](CN(C)C(=O)NC2CCCCC2)OCCCC[C@@H](C)O3)cc1	-4	-42	.	.	.	.	.
C[C@@H]1CN([C@H](C)CO)C(=O)Cc2cc(NS(C)(=O)=O)ccc2O[C@@H]1CN(C)S(=O)(=O)c1ccccc1	1	11	13	.	.	.	.
O=C(Nc1ccc(Cl)c(Cl)c1)N[C@H]1CC[C@@H](CCNC(=O)c2ccc(F)cc2)O[C@H]1CO	.	-24	81	.	.	.	.
COc1ccc(-c2ccc([C@@H]3[C@@H](CO)N(C(=O)c4cccc(F)c4)[C@H]3C#N)cc2)cc1	5	-29	?	88	41	1	7
COc1ccccc1-c1ccc2c(c1)O[C@H](CN(C)C(=O)c1ccncc1)[C@@H](C)CN([C@H](C)CO)S2(=O)=O	1	6	67	.	.	.	.
N#Cc1cccc(-c2ccc([C@H]3[C@@H](CO)N4CCCCN(Cc5ccccc5F)C[C@@H]34)cc2)c1	34	22	99*	104*	77	14	97*
CCNC(=O)[C@H]1[C@H](CO)[C@H]2Cn3c(ccc(-c4ccccc4)c3=O)[C@H]2N1Cc1ccccc1	-1	-32	52	.	.	.	.
C[C@H]1CCCCO[C@H](CN(C)C(=O)Nc2cccc3ccccc23)[C@@H](C)CN([C@@H](C)CO)C(=O)c2cc(NS(=O)(=O)c3cccs3)ccc2O1	0	-75	102*	93	66	-10	-3
CC(=O)NC[C@@H]1[C@H](c2ccccc2)[C@@H](CO)N1C(=O)Cc1cccnc1	6	-5	-5	.	.	.	.
CCc1csc(N2[C@@H](C#N)[C@H](c3ccc(-c4cccc(F)c4)cc3)[C@@H]2CO)n1	4	-27	105*	103*	46	31	27
OC[C@H]1[C@@H](c2ccc(C#Cc3cccnc3)cc2)[C@H]2CN(Cc3ccccc3F)CCCCN21	9	-58	?	106*	92	15	74*
CCCNC(=O)N1C[C@@H]2[C@H](c3ccccc31)[C@H](CO)N2Cc1cc(F)ccc1F	5	1	-6	.	.	.	.
C[C@H](CO)N1C[C@H](C)[C@H](CN(C)Cc2ccc(F)cc2)Oc2cc(C#CC(C)(C)O)ccc2S1(=O)=O	2	-16	.	.	.	.	.
Cc1noc(C)c1S(=O)(=O)Nc1ccc2c(c1)C(=O)N([C@@H](C)CO)C[C@@H](C)[C@H](CN(C)Cc1ccc(C(=O)O)cc1)O2	.	36	68	.	.	.	.
SMILES	C diff HTS	Pf Dd2 inh	T cruzi growth-1	T cruzi growth-2	T cruzi growth-3	3T3 cytotox	3T3 cytotox 2
CO[C@@H]1CN(C)C(=O)c2cc(NC(=O)CC(F)(F)F)ccc2OC[C@@H](C)N(C(=O)C2CCOCC2)C[C@H]1C	1	9	-44	.	.	.	.
C[C@@H]1CCCCO[C@H](CN(C)S(=O)(=O)c2ccccc2)[C@H](C)CN([C@@H](C)CO)C(=O)c2cc(NS(=O)(=O)c3cccs3)ccc2O1	-6	.	?	103*	46	-10	-8
Cc1cc(C(=O)Nc2cccc3c2O[C@@H](CN(C)Cc2ccc(C(=O)Nc4ccccc4N)cc2)[C@@H](C)CN([C@@H](C)CO)C3=O)n(C)n1	-5	-78	101*	102*	74	-4	28
CCCC#Cc1ccc([C@@H]2[C@H](CO)N3CCCCN(S(=O)(=O)CC)C[C@@H]23)cc1	1	-61	75	.	.	.	.
O=C(Nc1cc(F)ccc1F)N1CCCCN2[C@H](C1)[C@H](c1ccc(-c3cncnc3)cc1)[C@@H]2CO	-1	23	103*	6	9	-22	4
COc1ccc(-c2ccc([C@@H]3[C@@H](CO)N4CCCCN(C(=O)NC(C)C)C[C@@H]34)cc2)cc1	8	-8	71	.	.	.	.
O=C(O)C[C@@H]1C[C@@H]2c3cc(NC(=O)c4ccc5c(c4)OCO5)ccc3O[C@@H]2[C@@H](CO)O1	-1	13	-37	.	.	.	.
